The list is not random: actives were taken first. Their share in the collection is about 7%.
USP30 inh: inhibitors of human USP30 deubiquitinase; purified USP30, Ub-rhodamine cleavage fluorescence; inhibition, % at 25 µM; actives 5.3% (n = 47,000)
Target sequence (Q70CQ3 whole entry, looked up): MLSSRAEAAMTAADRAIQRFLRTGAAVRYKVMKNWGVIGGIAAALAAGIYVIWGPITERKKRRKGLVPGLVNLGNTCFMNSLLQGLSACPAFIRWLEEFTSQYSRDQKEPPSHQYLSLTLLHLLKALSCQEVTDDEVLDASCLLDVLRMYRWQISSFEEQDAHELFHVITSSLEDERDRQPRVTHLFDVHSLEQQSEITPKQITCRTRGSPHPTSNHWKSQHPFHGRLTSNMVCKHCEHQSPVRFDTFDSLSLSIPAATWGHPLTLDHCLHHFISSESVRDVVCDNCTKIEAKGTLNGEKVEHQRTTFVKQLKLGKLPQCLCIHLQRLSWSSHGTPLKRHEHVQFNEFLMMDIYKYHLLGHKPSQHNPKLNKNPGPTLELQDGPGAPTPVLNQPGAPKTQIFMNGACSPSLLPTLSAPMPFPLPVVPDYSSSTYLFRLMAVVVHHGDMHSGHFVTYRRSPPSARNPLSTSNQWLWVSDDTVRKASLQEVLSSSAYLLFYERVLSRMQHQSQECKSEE
USP28 inh: inhibitors of human USP28 deubiquitinase; actives 3% (n = 47,000); inhibition, % at 25 µM; Q96RU2; purified USP28, Ub-rhodamine cleavage fluorescence, 30 min
The depositor's hits bear a star; i = inactive. No stated cut-off is given here; in the data, active means inhibition above about 30%; inactive means the rest.

SMILES	USP30 inh	USP28 inh
COc1cccc(CNCc2nc(NCc3cccc(OC)c3)c3c(C)c(C)sc3n2)c1	42*	37*
COCCn1c(SCC(=O)Nc2ccc(OC)cc2)nnc1-c1c[nH]c2ccccc12	-1	-1
CC1CCCN(C(=O)Cn2cccc(-c3nc(C4CC4)no3)c2=O)C1 (stereo not given)	11	6
O=C(c1nc(-c2cccc3[nH]ccc23)no1)N1CCCCC1	-14	-23
COc1ccc(-c2nc(SCC(=O)Nc3ccc(Cl)cc3F)n[nH]2)cc1	33*	-1
C[C@]12C(=O)N(CCc3ccc(F)cc3)CC(=O)N1CCc1c2[nH]c2ccccc12	4	8
Cc1cccc(C(=O)N2CCC(C(=O)c3ccc4c(c3)OCCO4)CC2)c1	26	30*
O=S(=O)(NCCc1cn2ccsc2n1)c1ccc(F)cc1	-5	10
CCCCN(C)C(=O)c1sc2nc3n(c(=O)c2c1C)CCCCC3	13	0
O=C(Nc1ccccc1)C(C(=O)Nc1ccccc1)c1ccccc1	31*	14
Cc1cc(Oc2ccc(F)cc2F)nc2ccccc12	-1	31*
N#Cc1ccc(N=C2C(=O)N(Cc3ccccc3)c3ccccc32)cc1	23	19
COc1cccc(NC(=O)C(C)OC(=O)c2ccc(NS(=O)(=O)c3ccc(F)c(F)c3)cc2)c1 (stereo not given)	-38	-6
COc1ccc(Cn2c3c(c(=O)[nH]c2=O)CN(C2CCCCC2)CN3)cc1	47*	9
Cc1onc(C(=O)NCc2ccccc2Cl)c1CN1CCOCC1	1	-4
Cn1c(SCC(=O)Nc2ccccc2Br)nnc1-c1ccccn1	14	8
CC1CCN(C(=O)c2cnn(-c3ccc(Cl)cc3)c2C2CCNCC2)CC1	1	-1
Cc1cc(C)cc(NC(=O)C2C3C=CC4(O3)C2C(=O)N(C2CCCCC2)C4C(=O)NC2CCCCC2)c1 (stereo not given)	13	16
O=C(C[C@@H]1CCN2C[C@@H]1CCCOc1ccccc1CN(C(=O)c1ccccc1)CC2=O)N1CCOCC1	10	0
O=C(NCc1ccccc1Cl)c1cc(S(=O)(=O)N2CCC3(CC2)OCCO3)ccc1F	0	16
COc1cc(NC(=O)Cn2nc(C(C)C)c(-c3cc(C)no3)cc2=O)cc(OC)c1	32*	38*
Cc1cccc(-c2nn(-c3ccccc3)c3c2c(C)cc(=O)n3CC(=O)N2CCOCC2)c1	-10	-16
Cc1ccc(-n2c(=O)c3ccc(C(=O)NCc4ccco4)cc3n(CC(=O)NCCC3=CCCCC3)c2=O)cc1	-48	-24
NC(=O)c1ccccc1OCC(=O)N1CCc2ccccc21	76*	51*
COc1cccc(-n2cnc3cc(C(=O)NCc4ccncc4)ccc3c2=O)c1	31*	8
SMILES	USP30 inh	USP28 inh
CC(C(=O)N1CCC(c2onc3c2CCCC3)CC1)c1ccccc1 (stereo not given)	6	-8
c1ccc(-c2cc3c(NCC4CCCO4)ncnc3s2)cc1 (stereo not given)	-4	0
Cn1cc2nc(SCC(=O)NCc3ccccc3Cl)n(CC3CC3)c(=O)c2n1	32*	14
COCCN1C(=O)C[C@@H]2[C@H]1CCN2C(=O)c1ccc(C)nc1	17	7
O=C(CSc1nnnn1-c1ccccc1)NC(C(=O)O)(c1ccccc1)c1ccccc1	5	-1
COc1ccc(CNCC(=O)Nc2cc(C(F)(F)F)ccc2N2CCCCC2)cc1	11	7
Fc1ccc(Cc2nc(-c3ccc4nncn4c3)no2)cc1	-1	58*
COc1cccc(CC(=O)N2CCC3(CC2)CN(CC(C)C)CC32CCNC2=O)c1 (stereo not given)	-10	-10
Cn1nc(-c2cccc(F)c2)c2c1C[C@@H]1CN(Cc3cccnc3)C[C@H]21	11	7
c1ccc(-n2ncc3c(NCC4CCCO4)ncnc32)cc1 (stereo not given)	31*	6
CCc1nnc(-c2nnc(NCCCN3CCOCC3)c3ccccc23)o1	21	13
Cc1nc(NCc2ccc(Cl)cc2)cc(-c2cncc(-c3cccs3)c2)n1	-70	-23
COc1ccccc1-c1noc(-c2nn(-c3ccc(C)cc3)ccc2=O)n1	-5	-16
COC(=O)c1cc2cc(NC(=O)c3cccc(Cl)c3)ccc2s1	36*	-8
O=C(Nc1nc2c(s1)CCC2)C1CCN(S(=O)(=O)c2ccc3c(c2)CCCC3)CC1	-102	50*
CCOc1cc(C2C3=C(CC(c4ccccc4)CC3=O)Nc3ccccc3N2C(C)=O)ccc1OCc1ccc(Cl)cc1 (stereo not given)	0	1
Cc1ccc(NS(=O)(=O)c2ccc(-c3c(C)noc3C)cc2)cc1	23	25
CC1Oc2ccccc2C(=O)N(Cc2ccccc2)C1=O (stereo not given)	32*	33*
O=C(NCc1nc(-c2ccc(N3CCCCCC3)cc2)no1)c1ccco1	-91	-7
Cc1noc(C)c1CNC(=O)c1ccc2c(c1)OCO2	9	6
Cc1ccc(S(=O)(=O)Nc2ccc3[nH]cc(Cl)c3c2)cc1	39*	44*
Cc1ccc(-c2nnc(NC(=O)CC(C)C)s2)cc1	18	11
COCCN1C(=O)c2[nH]nc(-c3ccccc3O)c2C1c1cccc(OCc2ccccc2)c1 (stereo not given)	27	12
O=C(CN1CCC2(CC1)N=C(c1ccc(Cl)cc1)C(=O)N2)Nc1cccc(Cl)c1	4	-2
COc1ccc(C2CN3C(=O)CN(CCN4CCOCC4)C(=O)[C@]3(C)c3[nH]c4ccccc4c32)cc1 (stereo not given in full)	-27	-14
SMILES	USP30 inh	USP28 inh
Cc1ccc(CNC(=O)Cn2cnc3c(cnn3-c3cccc(Cl)c3)c2=O)cc1	9	61*
CC1=C(c2ccc(F)cc2)S(=O)(=O)NC1=NCC(=O)Nc1ccc(F)cc1F	54*	2
O=C(c1cc(C2CC2)[nH]n1)N1CCC(C2Nc3ccccc3S(=O)(=O)N2)CC1 (stereo not given)	22	11
COCC1CN(C(=O)c2cccn2C)Cc2cnn(CC3CC3)c21 (stereo not given)	-61	-27
Fc1ccc(CN2CCCC(c3[nH]nc4nccnc34)C2)cc1 (stereo not given)	14	5
CC(C)CC1NC(=O)C2CCCN2C1=O (stereo not given)	18	51*
CCn1cc(S(=O)(=O)N2CCCCCC2c2cc(-c3ccc(OC)cc3)on2)cn1 (stereo not given)	-3	-5
CC(C)c1nc(-c2cc(C(=O)NCCN3CCOCC3)c3ccccn23)cs1	i	-204
CC(=O)N1CCC(N[C@H]2C[C@@H](Cc3cc(C(C)(C)C)on3)C2(C)C)CC1	-24	-13
Cc1cccc(N2CCN(CCNC(=O)CCc3nnc4n(CCCOC(C)C)c(=O)c5ccccc5n34)CC2)c1C	-2	0
CC(C)NC(=O)COc1ccccc1-c1nnc(-c2ccccc2)o1	50*	21
O=c1c2ccccc2oc2nc(-c3cccs3)n(-c3ccccc3)c(=O)c12	33*	9
CCCC(=O)N(Cc1ccccc1)c1nnc(C23CC4CC(CC(C4)C2)C3)s1	12	12
Cc1ccc(N(CC(=O)N2CCCc3ccccc32)S(=O)(=O)c2ccc3c(c2)OCCO3)cc1	32*	13

Assay outcomes from PubChem BioAssay.
